Screening results: PubChem BioAssay, National Center for Advancing Translational Sciences (NCATS)
Pf growth 96h: Primary qHTS for delayed death inhibitors of the malarial parasite plastid, 96 hour incubation; P. falciparum luciferase reporter growth, 96 h; hit rate 6.9% among 320,000; AID 504834, 2011; Potency, µM (titrated, usually from 28.7 µM), most hits filed as inhibitors
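Delayed-death screen, second-generation endpoint: infected erythrocytes, 2% hematocrit, 0.05% parasitemia final; 96 hours at 37 C, 5% CO2; luciferase detection reagent; luminescence decrease equals reduced growth.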
Pf growth 48h: Primary qHTS for delayed death inhibitors of the malarial parasite plastid, 48 hour incubation; P. falciparum luciferase growth in erythrocytes, 48 h; Potency, µM (top dose mostly 28.7 µM), most hits filed as inhibitors; hit rate 5.9% among 310,000
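Luciferase-expressing P. falciparum in infected erythrocytes (2% hematocrit, 0.1% parasitemia final) in RPMI 1640/0.5% Albumax were exposed to compound for 48 hours at 37 C, 5% CO2; growth read as luminescence.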
AMA1 RON2 block: qHTS for Inhibitors of AMA1-RON; Towards Development of Antimalarial Drug Lead: Primary Screen. Plasmodium falciparum AMA1 (3D7) - RON2 peptide interaction. AlphaScreen AMA1-biotinylated RON2 peptide binding. Potency, µM (titrated, usually from 58.2 µM), most hits filed as inhibitors. hit rate 0.2% among 360,000; further: nearly all actives have a fitted effect of over 45% in size
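AMA1 (3D7) with his tag at 25 nM final met compounds first, then biotinylated RON2 peptide at 25 nM; detection used donor plus acceptor beads, 10 µg/mL apiece, read by AlphaScreen after 30 min at room temperature.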
HCV inh: qHTS Assay for Inhibitors of Hepatitis C Virus (HCV) | Huh7.5.1 HCVcc-Cre infection, luciferase reporter, 44 h | Potency, µM (highest dose often 41.8 µM), usual class: inhibitors | hit rate 3.4% among 340,000 | AID 651820, 2012
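1,000 cells/well; 4 h culture; + compound; + HCVcc-Cre (~0.5 moi); 44 h; luciferase substrate, RT 15 min; read 15 sec.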
A number is an active result; . = inactive; ? = inconclusive; / = no result given; [ ] = another dose, or the depositor's remark. Only some compounds are listed: those with a hit (about 11% of all), similar ones and a draw of the others. The call rests on the fitted dose curve; in most records, active means well fitted curve in the direction sought with a large enough effect; inconclusive means small, poorly fitted or top-dose-only effect, or another doubt; inactive means no such curve, though single readings can be large; an effect the other way counts as inactive or inconclusive.

SMILES	Pf growth 96h	Pf growth 48h	AMA1 RON2 block	HCV inh
CCCN1CCN(C(=O)c2cccc3c2C(=O)N(CCOC)C3)CC1	?	/	.	.
CCOc1cc(C)ccc1OCc1nnc(SCC(=O)c2cccc([N+](=O)[O-])c2)n1C	12µM	?	.	?
N#Cc1ccc(C23CC4(C2)[C@H](CN(CC2CCCCC2)[C@@H]4c2ccccc2)C3c2ccc(Cl)nc2)cc1 (stereo partly drawn)	?	?	.	.
CCn1c(/C=C/c2ccccc2)nc2ccccc21	.	.	.	7.9µM
CCCCN(CCCC)S(=O)(=O)c1ccc(NS(=O)(=O)c2ccc(NC(C)=O)cc2)cc1	/	.	.	.
O=C(NC1CCN(Cc2ccc(Cl)cc2Cl)CC1)c1ccccc1	2.9µM	.[0.00184 µM]	.	?
COc1ccc(-c2noc(CCC(=O)NCc3cccnc3)n2)cc1OC	.	.	.	.
Cc1cc(=O)oc2c3c(cc(OCC(=O)NC(C)C)c12)OC(C)(C)CC3	?	9.3µM	.	?
CCOC(=O)c1c(NC(=S)N2CCN(C)CC2)sc(C)c1-c1ccccc1	.	?	.	.
Oc1ccc(Cl)cc1-c1cc(-c2ccccc2Cl)[nH]n1	.	9.3µM	.	13µM
O=C(NC1CCCC1)C(c1ccc(O)cc1)N(CC1CCCO1)C(=O)C1COc2ccccc2O1 (stereo not drawn)	.	?	.	.
COc1ccc(N2CCN(CCCNC(=O)C(=O)c3c[nH]c4ccccc34)CC2)cc1	2.1µM	3.7µM	?	?
Cc1cccc(-n2ncc3c(NCCc4ccc(S(N)(=O)=O)cc4)ncnc32)c1	10.4µM	/	.	.
CCCCCCCC(=O)Nc1cc(C(=O)NCCC)ccc1N1CCC2(CC1)CC(c1ccccc1)=NO2	7.4µM	?	.	.
CC(CCc1ccc(O)cc1)NC1c2ccccc2-c2ccccc21 (stereo not drawn)	?	15µM	.	.
COc1ccc(C(CNC(=O)c2ccc(C)c(S(=O)(=O)Nc3ccccc3OC)c2)N2CCCC2)cc1 (stereo not drawn)	?	4.15µM	.	.
COc1cccc(C=NNc2nnc(NN=Cc3cccc(OC)c3OC)c3ccccc23)c1OC	/	/	.	?
O=C(Cc1ccccc1Cl)N/N=C/c1cccnc1	.	.	.	.
CCC(C)(C)n1nnnc1C(c1cccs1)N1CC=C(c2ccc(F)cc2)CC1 (stereo not drawn)	?	7.4µM	.	?
COc1ccc(NC(=O)Nc2nnc(Cc3ccc(OC)c(OC)c3)s2)cc1	12µM	.	.	.
O=C(N/N=C/c1ccc(-c2ccccc2Cl)o1)c1ccccc1	.	?	.	13µM
CN1CCN(c2c(F)cc3c(=O)c(C(=O)O)cn(CCF)c3c2F)CC1	.	.	/	/
COc1ccc(Cc2nnc(NC(=O)c3cccc([N+](=O)[O-])c3C)s2)cc1	0.47µM	.	.	.
O=C(c1cc(C2CC2)nn1-c1ccccc1)N1CCN(S(=O)(=O)c2c(F)cccc2F)CC1	?	7.4µM	.[11.6 µM]	?
CC(C)(C)c1ccc(-c2noc(CNC(=O)c3ccco3)n2)cc1	.	?	.	.
SMILES	Pf growth 96h	Pf growth 48h	AMA1 RON2 block	HCV inh
Cc1ccc(N2C(=O)C3C(C2=O)N2C(c4cccs4)C4C(=O)N(c5ccc(C)cc5)C(=O)C4N2C3c2cccs2)cc1 (stereo not drawn)	1.9µM	?	.[11.6 µM]	.
COCCCn1c(-c2ccc(OC)cc2)cc(C(=O)NC2CCCCCCC2)c1C	14.7µM	13.1µM	.	?
c1ccc(CC2CCN(C(c3cccs3)c3nnnn3C3CCCC3)CC2)cc1 (stereo not drawn)	/	1.9µM	.	?
COc1ccc(-c2cc(C(=O)Nc3cc(S(=O)(=O)N4CCOCC4)ccc3N3CCOCC3)c3ccccc3n2)cc1	?	?	.	?
COc1cccc(C(=O)Nc2ccc3c(c2)n(C)c(=O)n3C)c1	?	.	.	.
O=C(NCC(NS(=O)(=O)OCC(Cl)(Cl)Cl)c1ccccc1)C(F)(F)F (stereo not drawn)	.	.	.	.
CN(CC(=O)NCCc1ccc(F)cc1)Cc1cccc(Cl)c1	.	.	.	.
Cc1ccccc1NC(=O)Cc1nc(COC(=O)c2cccc(O)c2)cs1	.	?	.	?
Cc1onc(-c2c(F)cccc2Cl)c1C(=O)NC(=S)NCc1cccnc1	.	.	.	.
CCCCC(c1nnnn1CCOC)N1CCN(C(=O)c2ccco2)CC1 (stereo not drawn)	/	.	?	.
O=C(Cn1c(C(=O)N2CCN(C3CCCCC3)CC2)cc2sccc21)c1ccccc1	.	?	.	.
N#CCCN1CCN(Cc2cc(-c3ccccc3)ccc2O)CC1	?	?	.	?
CC(C)c1ccc2nc3sc(C(=O)N4CCc5ccccc5C4)c(N)c3cc2c1	.	.	.	10µM
Cc1ccc(NC(=O)N(Cc2ccc3c(c2)OCO3)Cc2cc3cc4c(cc3[nH]c2=O)OCCO4)cc1	/	1.3µM	.	?
Cc1ccc2nc3sc(C(=O)Nc4c(C)[nH]c(=O)[nH]c4=O)c(N)c3cc2c1	8.28µM	.	.	.
Cc1oc2c(CN3CCOCC3)c(O)ccc2c(=O)c1-c1ccc(Br)cc1	13.1µM	4.15µM	.	.
COc1ccccc1/C=C1\SC(=O)N(CC(=O)NCCCn2ccnc2)C1=O	?	12µM	.	.
O=C(Nc1ccc(C(=O)N2CCCCC2)cc1)c1ccccc1Br	/	/	.	.
FC(F)(F)c1ccc(C2[C@H]3CN(Cc4ccc(-c5ccccc5)cc4)[C@H](c4ccccc4)C34CC2(c2ccccc2)C4)cc1 (stereo partly drawn)	.	?	.	.[8.37 µM]
Cn1c(SCC(=O)N(C2CCCCC2)C2CCCCC2)nnc1-c1cccs1	/	11.7µM	.	.
Cc1nnc(N/N=C/c2cc([N+](=O)[O-])c(N3CCC(C)CC3)cc2N2CCC(C)CC2)n1N	/	5.86µM	.	12.6µM
Cc1cc(C)n2c(SCC(=O)NC3CCCCC3)nnc2n1	.	.	.	.
O=C(Oc1ccc(/C=N/NC(=O)c2ccccc2O)cc1)c1ccccc1	6.6µM	/	.	.
Cc1ccc2nc(SCC(=O)NC3CCCc4ccccc43)[nH]c2c1 (stereo not drawn)	.	.	.[2.32 µM]	11µM
COCC(=O)NCc1ccc2c(c1)cc(C)n2C	4.7µM	.	.	.
CCC1(c2ccc(Cl)cc2)NC(=O)N(Cc2ccc(C(=O)OC)cc2)C1=O (stereo not drawn)	?	?	.	10µM
Cc1ccc(Cl)cc1NC(=S)N/N=C/c1cccc2ccccc12	?	2.1µM	.	?
CCOc1cc(/C=N/O)cc(Cl)c1OC	?	.	.	11µM
Cc1ccc(NC(=O)C2COc3ccccc3O2)cc1 (stereo not drawn)	?	.	.	.
CO/C=C\C=C/c1nnn(-c2ccc(Cl)cc2)n1	.	.	?	.
